Screening data as filed in PubChem BioAssay.
HepG2 viability: qHTS for Inhibitors of TGF-b: Cytotox Counterscreen; 410,000 tested, 0.76% active; Potency, µM (highest dose often 46.1 µM), inactives show at the highest dose activity change, negative = cytotoxicity, most hits filed as cytotoxic; HepG2 CAGA-GFP viability, ATP luminescence, 18 h
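CellTiter-Glo luminescence gave cytotoxicity after 18 hours at 37 degrees C. The cells were HepG2 CAGA-GFP in 1% FBS DMEM, stimulated with 500 pg/mL TGF-beta after compound addition. %Activity was normalised to no-cell wells (complete cell-killing) and DMSO (no toxicity), and curves were fitted and classified.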
HT1080 IDH1KD tx: qHTS for induction of synthetic lethality in tumor cells producing 2HG: qHTS for the HT-1080-IDH1KD cell line | AID 686971, 2013 | Potency, µM (titrated, usually from 46.1 µM), for inactives: at the highest dose activity, negative = toxicity, usual class: cytotoxic | 360,000 tested, 2% active | HT-1080 IDH1 knockdown viability, ATP luminescence, 48 h;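 also: 0% = DMSO wells and -100% = cell-free medium wells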
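Knockdown cells (IDH1KD HT-1080) received compounds 2 h after plating at 750 cells/well and were kept 48 h at 37 °C in 5% FBS RPMI. A CellTiter-Glo luminescence read gave % activity for curve fitting.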
TGFb inhibitor: qHTS for Inhibitors of TGF-b. 410,000 tested, 1.2% active. HepG2 CAGA-GFP TGF-b/SMAD3 reporter, GFP fluorescence, 18 h; TGF-beta stimulated, 500 pg/mL final. Potency, µM (highest dose often 46.1 µM), for inactives: at the highest dose activity, negative = inhibition, usual class: inhibitors; also: % is scaled to controls: 0 for no effect and ±100 for the full control effect; nearly all actives have a fitted effect of over 65% in size
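Per well, imaged GFP fluorescence of HEPG2 CAGA-GFP cells gives the signal; cells get compound, then TGF-beta (500 pg/mL final), 18 h at 37 degrees C; %Activity versus -TGF-beta and +DMSO controls.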
ATXN2 expr inh: Primary qHTS for Inhibitors of ATXN expression; HEK-293 ATXN2-luciferase reporter, luminescence, 24 h; Potency, µM (doses to about 57 µM), without a hit: top-dose activity change, negative = inhibition, actives largely listed as inhibitors; 360,000 tested, 0.72% active; AID 1745845, 2022; also: % is scaled to controls: 0 for no effect and ±100 for the full control effect; nearly all actives have a fitted effect of over 55% in size
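qHTS (up to 57 uM final) was run with 24 h compound exposure of reporter cells at 37 °C. Each well was multiplexed: SteadyGlo luminescence measured ATXN2-luciferase expression after a fluorogenic Gly-Phe-AFC viability readout (25 uM final).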
S2 tox: Viability Counterscreen for Primary qHTS for Inhibitors of ATXN expression. S2 cells (HEK-293 line with an ATXN2-luciferase reporter) viability, CellTiter-Fluor protease fluorescence, 24 h. Potency, µM (doses to about 56.7 µM), usual class: cytotoxic. 400,000 tested, 0.49% active; also: nearly all actives have a fitted effect of over 40% in size
HT1080NT lethal: qHTS for induction of synthetic lethality in tumor cells producing 2HG: qHTS for the HT-1080-NT fibrosarcoma cell line | HT-1080-NT fibrosarcoma viability, CellTiter-Glo ATP luminescence, 48 h | Potency, µM (titrated, usually from 46.1 µM), without a hit: top-dose activity, negative = less viability, actives largely listed as cytotoxic | 360,000 tested, 1.6% active;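 also: NT is the 2HG producing partner of a matched IDH1 knockdown line; 0% = DMSO-treated cells and -100% = media-only wells without cells; nearly all actives have a fitted effect of over 55% in size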
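Compounds were tested in concentration-response format on HT-1080-NT cells for 48 hours at 37 degrees C. Cell viability came from CellTiter-Glo luminescence; curves were classified by r2, response magnitude and activity.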
The depositor's hits bear a star; i = inactive; ? = inconclusive; nt = no result given; ! = not confirmed by another sample; [ ] = dose if it differs, or a comment. Compounds with a hit are over-represented: about 3.8% of the library has one in this group of screens. Calls follow the shape of the dose curve; as a rule, active = well fitted curve in the direction sought with a large enough effect; inconclusive = small, poorly fitted or top-dose-only effect, or another doubt; inactive = no such curve, though single readings can be large; an effect the other way counts as inactive or inconclusive. Potency is read from the fitted curve at half-maximal effect.

SMILES	HepG2 viability	HT1080 IDH1KD tx	TGFb inhibitor	ATXN2 expr inh	S2 tox	HT1080NT lethal
Cc1cnc(-n2ncc(C(=O)N(C)CC3CCCN(C)C3)c2C2CC2)nc1-c1cccs1 (configuration not stated)	nt	nt	nt	nt	i	nt
CN(C)CCCN(C(=O)c1ccc(S(=O)(=O)N(C)C)cc1)c1nc2cc3c(cc2s1)OCO3	-9.6%	-12.0%	3.4%	-30.5%	i	-18.5%
COC(=O)[C@@H]1CCCN1C(=O)c1c(OC)cc(=O)n2c1CCN(Cc1ccc3c(c1)CCO3)CC2	nt	nt	nt	nt	i	nt
COC(=O)c1cc(S(=O)(=O)N(Cc2ccccc2)C(C)(C)C)c[nH]1	-22.0%	23.1µM*	-3.9%	-29.0%	i	?
O=C(CN1C(=O)C2(SCC(=O)N2c2cccc(Cl)c2)c2ccccc21)NCCc1ccccc1 (configuration not stated)	-19.9%	nt	11.2µM*	?	i	nt
Cc1cc(Nc2cccc(Cl)c2)nc(NCc2ccccc2)n1	-93.8%	?	17.8µM*	-23.6%	?	?
CSc1cccc(NS(=O)(=O)c2ccc3[nH]cc(C(=O)N4CCCCCC4)c(=O)c3c2)c1	-5.5%	nt	-28.7%	1.3%	?	nt
CC1C(=O)CC(c2ccccc2)N(C)C1c1ccccc1 (configuration not stated)	-1.7%	-1.2%	2.2%	-20.8%	i	-25.8%
CC(C)c1nc2cccnc2n1C1CCN(C(=O)Cn2cccn2)CC1	nt	nt	nt	nt	i	nt
O=C(c1cc([N+](=O)[O-])ccc1N1CCCCC1)N1CCc2ccccc21	-2.6%	2.31µM*	-0.2%	?	?	?
COc1ccc(C(=O)C[n+]2cc(Br)cc(Br)c2)cc1	-7.0%	nt	0.5%	nt	nt	nt
COc1ccc(S(=O)(=O)N2N=C(C)Oc3ccccc3C2=O)cc1	2.4%	3.26µM*	-3.6%	-9.5%	?	2.91µM*
O=C(CNS(=O)(=O)Cc1ccccc1)NCc1ccccc1	7.4%	17.6%	-1.3%	-12.3%	i	20.9%
S=C(NCc1ccccc1)NNc1ccccc1	-2.7%	?	?	-6.1%	i	?
CCC(=O)N1CCN(c2ccc(NC(=O)c3ccc(N4CCOCC4)c([N+](=O)[O-])c3)cc2)CC1	10.7%	0.6%	-13.9%	4.6%	?	10.8%
Cn1cc([N+](=O)[O-])c(C(=O)Nc2ccc(C3CCCCC3)cc2)n1	-104.7%	?	?	1.9%	?	23.1µM*
Nc1nsc2ccccc12	-79.1%	2.51µM*	?	-28.1%	i	2.51µM*
COc1ccc(Cl)cc1NC(=O)CCCS(=O)(=O)c1nc(-c2ccc(OC)c(OC)c2)cc(C(F)(F)F)n1	14.1µM*	nt	2.82µM*	nt	nt	nt
Cn1c(=O)n(C/C=C/c2ccccc2)c(=O)c2c1nc1n2CCN1c1ccccc1	12.5%	nt	0.8%	nt	nt	nt
COc1ccc(CC(N)c2csc(NC(=O)Nc3ccc(F)cc3)n2)cc1 (configuration not stated)	17.8µM*	?	11.2µM*	-31.8%	i	?
Cc1nnc(N2CCC(C(=O)NCc3cccc(Cl)c3)CC2)c2nn(-c3ccccc3)c(C)c12	-72.8%	nt	11.2µM*	?	?	nt
CCOC(=O)/C=C(\C)Sc1cc(O)c2ccccc2c1O	5.62µM*	23.1µM*	3.16µM*	nt	?	23.1µM*
Cc1cc(N/N=C/c2cccc(Cl)c2)nc(NCc2ccccc2)n1	10µM*	?	20µM*	?	?	?
COc1cc(CNCCc2ccccc2)cc(Br)c1OCC(=O)Nc1ccccc1C	-116.0%	-12.5%	?	nt	28.2µM*	?
NNC(=O)c1oc2ccccc2c1-n1cccc1	5.3%	4.11µM*	?	17.7%	nt	4.61µM*
SMILES	HepG2 viability	HT1080 IDH1KD tx	TGFb inhibitor	ATXN2 expr inh	S2 tox	HT1080NT lethal
COc1ccc(C)cc1Nc1c2c(nc3ccccc13)CCC2	-16.6%	1.16µM*	7.94µM*	?	6.31µM*!	?
Cc1cccc(Cn2nnc3c2C(=O)c2ccccc2C3=O)c1	-57.5%	?	3.16µM*	nt	nt	?
O=C(c1cnn(-c2nccc(-c3ccccc3F)n2)c1C1CC1)N1CCCCC1c1cccnc1 (configuration not stated)	nt	nt	nt	nt	i	nt
C(=C\c1ccccc1)/CSc1nnc(-c2ccccn2)n1Cc1ccco1	-6.1%	4.11µM*	?	-19.1%	?	5.8µM*
CCCC1=Nc2cc(C(=O)NCCOC)ccc2Sc2ccccc21	7.0%	nt	nt	nt	nt	nt
Cc1ccc2[nH]c(CSc3nnc(COc4ccccc4C)n3C)cc(=O)c2c1	-1.9%	nt	-23.5%	-13.5%	i	nt
CC1(C)CC(N2CCN(Cc3ccccc3)CC2)=CC(=[N+]2CCCCC2)C1	-40.5%	?	?	?	i	-26.6%
COC(=O)c1c(Oc2ccc(Br)cc2)nnc(-c2ccccc2)c1-c1ccccc1	-3.8%	nt	24.5%	-1.2%	i	nt
Cc1ccc(NC(=O)Cn2c(=O)n(CC3CCC(C(=O)NC(C)C)CC3)c(=O)c3sccc32)cc1 (configuration not stated)	-1.4%	nt	-4.5%	3.8%	i	nt
O=C(N/N=C/c1cccc([N+](=O)[O-])c1)c1c[nH]c2ccccc12	-26.5%	-6.8%	-9.3%	17.4%	i	-13.8%
CN(C)C(=S)N=c1ssc(=S)n1Cc1cccnc1	-44.5%	-13.8%	3.16µM*	-30.4%	i	-8.7%
Cc1cccc(C)c1NC(=O)C(c1ccc(-c2ccccc2)cc1)n1c(=O)c(-c2cc3ccccc3[nH]2)nc2ccccc21 (configuration not stated)	nt	-13.1%	nt	nt	nt	-2.5%
Cc1ccc2[nH]c(=O)c3cc(C(=O)NCCc4ccc(Cl)cc4)sc3c2c1	-3.9%	nt	0.2%	-13.3%	i	nt
